The text below walks through data of PubChem BioAssay (EPA / NIEHS).

The source made the active and inactive calls. How the source made its calls: active means hit-call score of the fitted dose curve at least 0.9, where 1 is the maximum; inactive means score below 0.9.

A short description of assay [1]: ATG_E_Box_CIS: Attagene CIS-FACTORIAL HepG2 Assay for human Enhancer Box (E-box) (AID 2282936). The conditions noted are these: HepG2 E-box cis-reporter transcription, actives raise or lower the signal. The essentials: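 Multiplexed CIS reporter system in transiently transfected HepG2 cells measures native transcription factor activity. Reporter RNA after 24 h exposure is profiled by RT-PCR-capillary electrophoresis.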

Assay [2] in a line: ATG_M_61_CIS: Attagene CIS-FACTORIAL HepG2 Assay for M61 Transcription Factor (Internal Marker) (AID 2282937). Conditions: HepG2 Attagene CIS-FACTORIAL M61 internal marker reporter; actives raise or lower the signal. The essentials:
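Human liver HepG2, transient MRTU transfection (cis promoter elements), 24 h compound. Total RNA → oligo(dT) RT → PCR → FAM label → HpaI → CE. Internal background marker; bidirectional fitting, DMSO = baseline.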

Assay [3] is described as follows: ATG_EGR_CIS: Attagene CIS-FACTORIAL HepG2 Assay for human Early Growth Response 1 (EGR1) (AID 2282938). The conditions noted are these: HepG2 Attagene CIS-FACTORIAL EGR reporter mRNA; actives raise or lower the signal. The essentials: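 Transient transfection of human HepG2 with multiple cis-regulated reporter units, chemical exposure 24 h, total RNA isolated. Reverse transcription, PCR, fluorescent labelling and capillary electrophoresis quantify reporter transcripts; activity fitted bidirectionally against DMSO.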

The nature of assay [4]: ATG_M_19_CIS: Attagene CIS-FACTORIAL HepG2 Assay for M19 Transcription Factor (Internal Marker) (AID 2282939). The conditions noted are these: HepG2 Attagene CIS-FACTORIAL M19 internal marker reporter; actives raise or lower the signal. Put shortly:
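Following a 24 h exposure, RNA from transfected HepG2 cells was reverse-transcribed, PCR-amplified with reporter-specific primers, end-labelled with 6-FAM and HpaI-digested before capillary separation. Values represent gain or loss versus DMSO.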

The nature of assay [5]: ATG_ERE_CIS: Attagene CIS-FACTORIAL HepG2 Assay for Estrogen Response Element (ERE) (AID 2282940). The conditions noted are these: HepG2 ERE cis-reporter, Attagene RNA transcript; actives raise or lower the signal. The essentials:
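HepG2, transient cis-reporter units, 24 h exposure. RNA isolated, oligo(dT) RT, reporter-specific PCR, FAM extension, HpaI cut, CE detection. Gain/loss-of-signal vs DMSO.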

Assay [6] is described as follows: ATG_Ets_CIS: Attagene CIS-FACTORIAL HepG2 Assay for human Erythroblast Transformation Specific (ETS) (AID 2282941). Conditions: HepG2 ETS cis-reporter transcription, actives raise or lower the signal. The essentials: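 After transient cis-reporter transfection, HepG2 cells receive test chemical for 24 h. Reporter mRNA levels, measured by RT-PCR and capillary electrophoresis fluorescence, are analysed bidirectionally relative to the DMSO baseline.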

The target in assay [7] is Hepatocyte nuclear factor 3-beta (Homo sapiens) (UniProt Q9Y261). Nature of the assay: ATG_FoxA2_CIS: Attagene CIS-FACTORIAL HepG2 Assay for human Forkhead box A2 (FOXA2) (AID 2282942). The conditions noted are these: HepG2 cis-reporter transcription factor activity, 24 h; actives raise or lower the signal. Put shortly:
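Transient MRTU transfection of HepG2 liver cells; 24 h treatment; total RNA → oligo(dT) RT → PCR → FAM primer extension → HpaI cut → CE. Bidirectional fit vs DMSO.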

Assay [8] is described as follows: ATG_FoxO_CIS: Attagene CIS-FACTORIAL HepG2 Assay for human Forkhead box O (FoxO) (AID 2282943). The conditions noted are these: HepG2 Attagene cis-reporter, FoxO element, mRNA; actives raise or lower the signal. The essentials:
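Values reflect reporter mRNA induction or loss in HepG2 cells 24 h post-dosing, fitted bidirectionally with DMSO as negative control and baseline. Detection used RT-PCR and fluorescence capillary electrophoresis.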

The nature of assay [9]: ATG_GATA_CIS: Attagene CIS-FACTORIAL HepG2 Assay for human GATA Binding Protein (AID 2282944). The conditions noted are these: HepG2 GATA cis-element reporter, Attagene multiplex mRNA; actives raise or lower the signal. Put shortly: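 DMSO serves as negative control and baseline for bidirectional fitting of reporter mRNA changes. HepG2 cells bearing transiently transfected cis-promoter reporters were exposed 24 h; transcripts detected via RT-PCR and capillary electrophoresis.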

Assay [10] addresses Bile acid receptor (Homo sapiens) (UniProt Q96RI1). Nature of the assay: ATG_IR1_CIS: Attagene CIS-FACTORIAL HepG2 Assay for human Nuclear Receptor Subfamily 1 Group H Member 4 (NR1H4), IR1 submotif (AID 2282946). Conditions: IR1 reporter transcription, actives raise or lower the signal. The essentials:
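Transient MRTU transfection, HepG2; 24 h dosing; RNA → RT-PCR → 6-FAM primer extension → HpaI digest → capillary electrophoresis fluorescence. Gain/loss of signal fitted relative to DMSO.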

Assay [11] can be described thus: ATG_GRE_CIS: Attagene CIS-FACTORIAL HepG2 Assay for human Glucocorticoid Response Elements (GRE) (AID 2282947). Conditions: HepG2 GRE cis-reporter, Attagene multiplex mRNA; actives raise or lower the signal. The essentials: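 Following 24 h chemical exposure of transiently transfected HepG2 cells, total RNA was reverse-transcribed and reporter cDNA amplified, fluorescently labelled and sized by capillary electrophoresis. Signal gain or loss was fitted relative to DMSO vehicle.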

A short description of assay [12]: ATG_ISRE_CIS: Attagene CIS-FACTORIAL HepG2 Assay for human Interferon Regulatory Factor 1 (IRF1) binding to an Interferon-Stimulated Response Element (ISRE) (AID 2282948). Conditions: HepG2 ISRE cis-reporter (Attagene), mRNA transcription readout; actives raise or lower the signal. The essentials: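 Quantitation relies on labelled RT-PCR fragments separated by capillary electrophoresis. Human HepG2 cells bearing cis-promoter reporter constructs were treated 24 h; DMSO served as baseline for bidirectional fitting.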

A short description of assay [13]: ATG_M_32_CIS: Attagene CIS-FACTORIAL HepG2 Assay for M32 Transcription Factor (Internal Marker) (AID 2282949).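 Further: background control marker of the multiplexed CIS panel rather than a real target.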 The conditions noted are these: HepG2 Attagene cis-factorial M32 reporter, mRNA; actives raise or lower the signal. Put shortly: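 Fluorescent capillary electrophoresis peaks of HpaI-digested, FAM-labelled RT-PCR reporter products give the signal. Source: transiently transfected human liver HepG2 cells, 24 h after chemical dosing; bidirectional fitting against DMSO.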

Assay [14] can be described thus: ATG_M_06_CIS: Attagene CIS-FACTORIAL HepG2 Assay for M06 Transcription Factor (Internal Marker) (AID 2282950). The conditions noted are these: HepG2 Attagene CIS-FACTORIAL M06 internal marker reporter; actives raise or lower the signal. The essentials: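 Fluorescence-labelled RT-PCR products from cis-promoter reporter units, cut with HpaI and resolved by capillary electrophoresis, give the signal. Cells are human HepG2, dosed for 24 h. Serves as background control, fitted relative to DMSO.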

Assay [15] deals with Hypoxia-inducible factor 1-alpha (Homo sapiens) (UniProt Q16665). Nature of the assay: ATG_HIF1a_CIS: Attagene CIS-FACTORIAL HepG2 Assay for human Hypoxia Inducible Factor 1 (HIF1A) (AID 2282951). The conditions noted are these: HepG2 Attagene cis-factorial HIF1a reporter transcription; actives raise or lower the signal. Put shortly:
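Transient MRTU transfection of human HepG2 liver cells, 24 h compound treatment, then total RNA isolation, oligo(dT) reverse transcription, PCR amplification, fluorescent labelling and capillary electrophoresis of reporter fragments. Gain or loss relative to DMSO.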

Assay [16] addresses Hepatocyte nuclear factor 6 (Homo sapiens) (UniProt Q9UBC0). In words: ATG_HNF6_CIS: Attagene CIS-FACTORIAL HepG2 Assay for human Hepatocyte Nuclear Factor 6 (HNF6) (AID 2282952). Conditions: HepG2 Attagene cis-factorial HNF6 reporter transcription; actives raise or lower the signal. The essentials:
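HepG2, transient MRTU transfection (cis promoters); 24 h chemical exposure; total RNA → oligo(dT) RT → PCR → 6-FAM labelling → HpaI cut → CE; bidirectional fit vs DMSO.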

Assay [17] has as its target Heat shock factor protein 1 (Homo sapiens) (UniProt Q00613). In words: ATG_HSE_CIS: Attagene CIS-FACTORIAL HepG2 Assay for human Heat Shock Transcription Factor 1 (HSE) (AID 2282953). The conditions noted are these: HepG2 HSE cis-reporter, Attagene RNA transcription; actives raise or lower the signal. The essentials: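 After a 24 h incubation with test chemical, transfected HepG2 cells were harvested for RNA; reporter transcripts were measured by RT-PCR and capillary electrophoresis. Values reflect gain or loss of signal relative to DMSO.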

Assay [18] in a line: ATG_MRE_CIS: Attagene CIS-FACTORIAL HepG2 Assay for human Metal Responsive Element (MRE) (AID 2282954). The conditions noted are these: HepG2 MRE cis-reporter transcription, Attagene multiplex; actives raise or lower the signal. Put shortly: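 Step one: transfect HepG2 with cis-regulated reporter units. Step two: dose 24 h. Step three: isolate RNA, RT-PCR, 6-FAM label, HpaI digest, capillary electrophoresis. Fit bidirectionally to DMSO.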

Assay [19] is described as follows: ATG_PBREM_CIS: Attagene CIS-FACTORIAL HepG2 Assay for human Phenobarbital-responsive Enhancer Module (PBREM) (AID 2282955). Conditions: HepG2 PBREM cis-reporter, Attagene multiplexed transcription; actives raise or lower the signal. The essentials:
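Endogenous transcription factors in human liver HepG2 cells drive a PBREM cis-element reporter, whose transcript level after 24 h treatment is quantified by RT-PCR with capillary electrophoresis; activity fitted in both directions against DMSO.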

Assay [20] in a line: ATG_GLI_CIS: Attagene CIS-FACTORIAL HepG2 Assay for human Zinc Finger Protein GLI1 (AID 2282945). Conditions: HepG2, Attagene cis-factorial reporter mRNA, GLI element; actives raise or lower the signal. The essentials:
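HepG2 cells transiently transfected with cis-promoter multiplexed reporter units report endogenous transcription factor activity. After 24 h chemical exposure, reporter mRNA was quantified by RT-PCR, 6-FAM labelling, HpaI digestion and capillary electrophoresis, with bidirectional fitting against DMSO.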

Chain of Hypoxia-inducible factor 1-alpha (Homo sapiens) (Q16665 whole entry, looked up, the tested form may be a part): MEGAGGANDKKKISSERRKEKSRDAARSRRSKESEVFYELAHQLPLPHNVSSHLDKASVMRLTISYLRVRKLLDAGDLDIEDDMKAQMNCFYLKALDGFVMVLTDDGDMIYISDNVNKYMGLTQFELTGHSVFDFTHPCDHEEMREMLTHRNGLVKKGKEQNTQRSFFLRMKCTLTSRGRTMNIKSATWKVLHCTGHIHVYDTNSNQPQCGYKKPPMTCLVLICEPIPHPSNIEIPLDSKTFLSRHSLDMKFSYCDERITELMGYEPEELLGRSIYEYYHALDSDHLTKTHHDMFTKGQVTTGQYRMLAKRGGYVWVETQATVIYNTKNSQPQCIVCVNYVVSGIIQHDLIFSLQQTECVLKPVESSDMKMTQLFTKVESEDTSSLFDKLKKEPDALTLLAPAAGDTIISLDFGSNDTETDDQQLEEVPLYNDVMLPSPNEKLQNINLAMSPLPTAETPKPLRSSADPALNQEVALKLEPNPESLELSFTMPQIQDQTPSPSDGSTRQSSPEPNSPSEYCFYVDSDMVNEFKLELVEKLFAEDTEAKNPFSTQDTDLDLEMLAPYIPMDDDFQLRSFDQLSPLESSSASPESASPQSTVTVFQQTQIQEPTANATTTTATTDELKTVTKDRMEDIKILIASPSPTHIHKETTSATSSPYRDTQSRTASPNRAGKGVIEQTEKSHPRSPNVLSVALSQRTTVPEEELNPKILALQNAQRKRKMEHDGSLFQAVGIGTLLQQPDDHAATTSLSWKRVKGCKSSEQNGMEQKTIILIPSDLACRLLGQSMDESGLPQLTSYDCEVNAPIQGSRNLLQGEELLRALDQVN
Chain of Bile acid receptor (Homo sapiens) (Q96RI1 whole entry, looked up): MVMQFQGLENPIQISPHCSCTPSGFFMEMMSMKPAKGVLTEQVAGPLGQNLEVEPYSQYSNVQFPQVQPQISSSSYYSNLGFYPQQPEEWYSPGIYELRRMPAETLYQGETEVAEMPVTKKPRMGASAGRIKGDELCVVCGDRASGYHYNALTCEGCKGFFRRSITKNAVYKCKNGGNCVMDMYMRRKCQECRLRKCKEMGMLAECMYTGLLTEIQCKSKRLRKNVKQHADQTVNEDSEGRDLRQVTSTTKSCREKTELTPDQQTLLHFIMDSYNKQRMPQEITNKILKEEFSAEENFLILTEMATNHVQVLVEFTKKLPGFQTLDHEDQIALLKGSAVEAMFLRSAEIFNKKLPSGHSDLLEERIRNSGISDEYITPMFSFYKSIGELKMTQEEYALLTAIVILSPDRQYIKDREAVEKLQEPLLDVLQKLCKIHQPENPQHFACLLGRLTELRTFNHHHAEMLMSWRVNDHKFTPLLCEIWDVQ
Chain of Hepatocyte nuclear factor 3-beta (Homo sapiens) (Q9Y261 whole entry, looked up): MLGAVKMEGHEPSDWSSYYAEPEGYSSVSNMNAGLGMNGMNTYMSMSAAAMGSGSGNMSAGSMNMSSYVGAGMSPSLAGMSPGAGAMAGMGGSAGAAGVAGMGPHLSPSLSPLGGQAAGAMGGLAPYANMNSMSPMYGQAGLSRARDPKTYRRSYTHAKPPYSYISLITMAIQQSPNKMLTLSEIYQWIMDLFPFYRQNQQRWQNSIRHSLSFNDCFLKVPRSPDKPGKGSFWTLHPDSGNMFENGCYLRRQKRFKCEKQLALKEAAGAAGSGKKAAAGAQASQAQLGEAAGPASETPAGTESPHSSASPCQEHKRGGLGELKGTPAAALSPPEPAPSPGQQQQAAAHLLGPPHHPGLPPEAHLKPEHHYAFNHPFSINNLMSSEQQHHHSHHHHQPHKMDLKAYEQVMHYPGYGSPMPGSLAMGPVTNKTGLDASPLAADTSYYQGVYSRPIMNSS
Chain of Hepatocyte nuclear factor 6 (Homo sapiens) (Q9UBC0 whole entry, looked up): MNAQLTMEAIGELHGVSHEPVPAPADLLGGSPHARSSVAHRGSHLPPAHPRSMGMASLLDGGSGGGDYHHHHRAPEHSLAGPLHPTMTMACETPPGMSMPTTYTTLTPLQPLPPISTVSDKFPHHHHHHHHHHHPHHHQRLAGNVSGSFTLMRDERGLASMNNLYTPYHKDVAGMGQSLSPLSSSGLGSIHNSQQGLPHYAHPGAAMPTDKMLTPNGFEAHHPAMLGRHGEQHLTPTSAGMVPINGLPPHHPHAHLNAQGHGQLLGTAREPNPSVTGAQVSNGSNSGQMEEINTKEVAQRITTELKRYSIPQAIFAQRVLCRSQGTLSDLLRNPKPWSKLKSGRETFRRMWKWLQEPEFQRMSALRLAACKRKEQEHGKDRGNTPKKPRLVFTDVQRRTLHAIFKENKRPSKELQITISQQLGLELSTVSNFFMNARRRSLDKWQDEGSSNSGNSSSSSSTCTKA
Chain of Heat shock factor protein 1 (Homo sapiens) (Q00613 whole entry, looked up): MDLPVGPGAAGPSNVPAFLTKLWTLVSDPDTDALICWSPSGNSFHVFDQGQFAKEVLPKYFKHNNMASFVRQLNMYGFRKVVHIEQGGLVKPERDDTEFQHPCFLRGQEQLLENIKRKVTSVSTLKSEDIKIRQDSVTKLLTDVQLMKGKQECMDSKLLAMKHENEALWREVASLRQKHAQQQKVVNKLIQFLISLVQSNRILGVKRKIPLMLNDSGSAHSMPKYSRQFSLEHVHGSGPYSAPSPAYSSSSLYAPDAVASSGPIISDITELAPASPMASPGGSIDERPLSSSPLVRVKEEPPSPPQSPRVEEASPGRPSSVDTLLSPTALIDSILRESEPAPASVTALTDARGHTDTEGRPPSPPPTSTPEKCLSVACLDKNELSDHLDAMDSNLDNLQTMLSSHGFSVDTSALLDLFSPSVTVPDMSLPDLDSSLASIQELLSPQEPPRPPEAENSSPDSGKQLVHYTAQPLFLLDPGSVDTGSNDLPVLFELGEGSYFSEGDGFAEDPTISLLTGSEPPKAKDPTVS

`CCOc1nc(F)cc2nc(S(=O)(=O)Nc3c(Cl)cccc3C(=O)OC)nn12`: the outcome in assay [1], in [2], in assay [3], in assay [4], in [5] and in assay [6] was inactive. The result in [7], in assay [8], in assay [9], in assay [10], in [11] and in assay [12] was inactive. Also, the outcome in assay [13], in assay [14], in assay [15], in assay [16], in assay [17] and in assay [18] was inactive. In assay [19], the outcome was inactive.
As for `C1CN(SSN2CCOCC2)CCO1`, the result in assay [1], in assay [2], in [3], in assay [4], in [5] and in assay [6] was inactive. The call in assay [7], in [8], in assay [20], in [10], in assay [11] and in assay [12] was inactive. The compound was classed as inactive in [13], in assay [14], in assay [15], in [16] and in [18]. For the same compound, the AC50 in assay [17] was 44.4 µM (active).
With `SCCc1cnccn1`, the result in assay [1], in [2], in [3], in assay [4], in assay [5] and in assay [6] was inactive. In addition, the result in [7], in assay [9], in assay [20], in [11], in assay [13] and in [14] was inactive. For the same compound, the compound was called inactive in [15], in assay [16], in assay [17], in assay [18] and in [19]. Besides, the AC50 in assay [12] is 43.3 µM (active).
For `CC(CC=O)CCCC(C)(C)O` (stereo not drawn), the result in assay [1], in assay [2], in [3], in assay [4], in assay [5] and in assay [6] was inactive. Further, the result in assay [7], in assay [8], in [20], in [11], in assay [12] and in assay [13] was inactive. Moreover, the compound was classed as inactive in [14], in [15], in assay [16], in [17] and in [18].
Turning to `CC(=O)[C@H]1[C@H](C#N)C[C@H]2[C@@H]3CC=C4C[C@@H](O)CC[C@]4(C)[C@H]3CC[C@@]21C`, the outcome in [1], in assay [2], in assay [3], in assay [4], in assay [5] and in assay [6] was inactive. Moreover, the compound was classed as inactive in assay [7], in assay [8], in assay [10], in assay [11], in assay [12] and in [14]. Also, the compound was called inactive in assay [16], in assay [17] and in assay [18].
`COC(=O)c1ccccc1OC`: the outcome in assay [1], in [2], in assay [3], in [4], in [5] and in assay [6] was inactive. The call in [7], in assay [9], in assay [20], in [10], in assay [11] and in [12] was inactive. Moreover, the compound was classed as inactive in assay [13], in [14], in assay [15], in assay [16], in [17] and in assay [18].
Turning to `C[C@]12C=CC(=O)C=C1CC[C@@H]1[C@@H]2[C@@H](O)C[C@@]2(C)[C@H]1CC[C@]2(O)C(=O)CO`, the result in assay [1], in assay [2], in assay [3], in assay [4], in assay [5] and in [6] was inactive. Besides, the compound was classed as inactive in [7], in assay [9], in [20], in assay [12], in assay [13] and in assay [16]. Besides, the compound was called inactive in assay [17], in assay [18] and in assay [19]. Further, the AC50 in assay [11] is 0.394 µM (active).
Turning to `CC/C=C\C/C=C\C/C=C\CCCCCCCC(=O)O`, the AC50 was 100 µM (active) in assay [1]; 103 µM (active) in assay [3]; 69 µM (active) in assay [12]; 188 µM (active) in assay [17]; 140 µM (active) in assay [18]. Further, the compound was called inactive in assay [2], in [4], in [5], in assay [6], in assay [7] and in assay [8]. The outcome in [20], in assay [10], in assay [13], in assay [15], in [16] and in assay [19] was inactive.
